# Assay results published in PubChem BioAssay AID1918 (Vanderbilt High Throughput Screening Facility, 2009).
# Among all 130,000 compounds or so, about 2,500 (1.9%) were called active. Shown is part of a subset that was picked to be rich in actives. Values without a mark were called inactive.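 Rule for the calls: active = signal ratio slope over the read window, or its plate-corrected B-score, at least 3 SD from the plate mean, either direction; inactive = the rest.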
# Biological target: ATP-sensitive inward rectifier potassium channel 1 (Homo sapiens) (UniProt P48048)
# Sequence (P48048 whole entry, looked up): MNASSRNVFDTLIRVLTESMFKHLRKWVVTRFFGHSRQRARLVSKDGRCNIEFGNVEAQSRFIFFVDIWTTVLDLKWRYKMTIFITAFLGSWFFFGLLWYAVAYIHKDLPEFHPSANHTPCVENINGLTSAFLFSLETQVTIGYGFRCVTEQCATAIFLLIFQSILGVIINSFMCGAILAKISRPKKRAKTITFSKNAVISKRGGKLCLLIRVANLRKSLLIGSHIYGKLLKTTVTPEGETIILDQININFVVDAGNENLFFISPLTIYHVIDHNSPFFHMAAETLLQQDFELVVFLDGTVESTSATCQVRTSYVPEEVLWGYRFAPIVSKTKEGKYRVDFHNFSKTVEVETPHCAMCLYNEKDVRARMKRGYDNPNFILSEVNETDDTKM
# Test: ROMK potassium channel modulators, primary screen, cell-based, thallium flux, MLSMR library (AID 1918);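 note: B-score of the F/F0 ratio slope over 7 to 12 s after thallium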
# Settings: Tet-inducible ROMK, thallium flux fluorescence; at 10 µM; actives lie on both sides
row,Compound,B-score
1,COc1ccc(NC(=O)N2CCC3(CC2)OCCO3)c(OC)c1,-0.624
2,N=c1ccccn1Cc1ccccc1,2.77 (active)
3,CC(Cc1cccs1)NCc1ccc(Cl)cc1 (stereo not given),0.0543
4,O=C(COC(=O)Cc1ccccc1)Nc1ccc(F)cc1,-0.767
5,CC(C)CN1CCN(Cc2ccccc2C(F)(F)F)CC1CCO (stereo not given),-0.0138
6,Cc1cc(/C=C2/C(=O)NC(=O)N(Cc3ccco3)C2=O)c(C)n1-c1ccc(C(=O)O)cc1,0.104
7,COC(=O)N1C(c2ccccc2)C1c1ccccc1 (stereo not given),0.0342
8,Cc1ccccc1N1C(=O)NC(=O)/C(=C\c2cc(C)n(C)c2C)C1=O,0.936
9,CC(C)c1ccc(-n2c(O)c(/C=N/N3CCOCC3)c(=O)[nH]c2=S)cc1,0.913
10,O=c1[nH]c(=O)n(CCc2ccccc2)c(O)c1/C=N/N1CCOCC1,0.152
11,O=C1N=c2ccccc2=C/C1=C\c1c(O)[nH]c(=S)[nH]c1=O,0.454
12,Cc1cc(C=C2C(=O)NC(=O)NC2=O)c(C)n1-c1ccncc1,-3.19 (active)
13,Clc1ccc2nc3c(c(-c4ccccc4)c2c1)CNCC3,-3.67 (active)
14,COc1ccccc1N=Nc1c(O)[nH]c(=S)[nH]c1=O,-2.66 (active)
15,CC(C)Oc1cccc(C(=O)C2CCCN(C3CCOCC3)C2)c1 (stereo not given),0.0502
16,CCN1CCN(c2ccc([N+](=O)[O-])cc2C#N)CC1,-0.443
17,CSc1nc2ccc(C)cc2c(=O)n1-c1cccnc1,-0.218
18,O=C(Cn1c(=O)n(CC2CS2)c2ccccc21)N1CCCCC1 (stereo not given),1.36
19,Cc1nc2ccccn2c1P(=S)(N1CCCCC1)N1CCCCC1,-3.59 (active)
20,CCCCCCCCCCCCn1ccc(=N)cc1,-10.9 (active)
21,O=C(Nc1cccc2ccccc12)N1CCC2(CC1)OCCO2,-0.682
22,CC1=C2C(=O)C3C(CC=C4CC(OC5OC(O)C(O)C(O)C5CO)CCC43C)C2CCC12OC1CC(C)CNC1C2C (stereo not given),-0.573
23,CC1=C(C(=O)Nc2ccccc2)S(=O)(=O)CCO1,0.94
24,CCOCCc1c(O)[nH]c(=S)[nH]c1=O,-0.807
25,Cc1ccc(-c2cc(C(=O)N3CCC4(CC3)OCCO4)no2)cc1,1.11
26,CN(C)/C=C(\C=[N+](C)C)c1[nH]ncc1[N+](=O)[O-],0.157
27,OC1/C(=C/c2ccc(C(F)(F)F)cc2)N2CCC1CC2 (stereo not given),-1.88
28,CCCOC(=O)C1C2c3ccccc3C(c3ccccc32)C1C(=O)O (stereo not given),0.827
29,O=c1[nH]c(=O)n(-c2ccccc2)c(O)c1C=NC12CN3CN(CN(C3)C1)C2,0.583
30,CNC(=O)O/N=C(\N)Cc1csc2ccccc12,0.164
